Measured values from PubChem BioAssay (NCATS).
Records with an inconclusive call do not appear. Active and inactive are the calls of the source. Calls follow the shape of the dose curve; as a rule, active = well fitted inhibition curve with a large enough effect; inconclusive = small, poorly fitted or top-dose-only effect; inactive = flat fitted curve, though single readings scatter.

What follows are molecules tested on CRL-7250 (assay: Cytotoxic Profiling of Annotated Libraries Using Quantitative High-Throughput Screening (AID 1296008; also: nearly all actives have a fitted effect of over 60% in size)). Details: Five cell lines viability, CellTiter-Glo ATP luminescence, 48-72 h; stronger effect = lower value.
Outline: (§1)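 Compounds were pin-transferred onto cells and incubated 48 or 72 hr at 37 degree Celsius, 95% humidity. CellTiter-Glo was added, plates sat 10 min at room temperature, then ATP-coupled luminescence was imaged as the viability read-out.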
% is scaled to controls: 0 for no effect and ±100 for the full control effect.

SMILES | max response | outcome
CC(C)NC[C@@H](O)COc1ccc(CC(N)=O)cc1 | -2.68% (inactive) | –
C/C=C1\[C@H]2C=C(C)C[C@]1(N)c1ccc(=O)[nH]c1C2 | -0.0215% (inactive) | –
C=CCOc1ccccc1OCC(O)CNC(C)C (stereo unspecified) | -3.74% (inactive) | –
CCCNC(C)C(=O)Nc1c(C)csc1C(=O)OC (stereo unspecified) | – | inactive
O=C(O)[C@@H]1[C@H]2C[C@H]3c4[nH]c5ccccc5c4CCN3C[C@@H]2CC[C@@H]1O | -7.72% (inactive) | –
CN[C@@H]1[C@H](O)[C@H](NC)[C@H]2O[C@@]3(O)C(=O)C[C@@H](C)O[C@H]3O[C@@H]2[C@H]1O | -3.95% (inactive) | –
Cc1ccc2c(c1)c1c3n2CCNC3CCC1 (stereo unspecified) | -2.33% (inactive) | –
CC(=O)N[C@@H](CC(C)C)C(=O)O | -9.67% (inactive) | –
NC(=O)N[C@@H](CCC(=O)O)C(=O)O | – | inactive
CC(=O)OCC(=O)[C@@]1(O)CC[C@H]2[C@@H]3CCC4=CC(=O)C=C[C@]4(C)[C@@]3(F)[C@@H](O)C[C@@]21C | 2.22% (inactive) | –
O=C(O)C(S)C(S)C(=O)O (stereo unspecified) | -6.2% (inactive) | –
NS(=O)(=O)c1cc(C2(O)NC(=O)c3ccccc32)ccc1Cl (stereo unspecified) | -0.145% (inactive) | –
CCOC(=O)OC(C)OC(=O)[C@@H]1N2C(=O)[C@@H](NC(=O)[C@H](N)c3ccccc3)[C@H]2SC1(C)C (stereo partly specified) | -4.78% (inactive) | –
CC[C@H](C)[C@H](N)C(=O)O | -1.3% (inactive) | –
COc1ccccc1OCC(O)CO (stereo unspecified) | – | inactive
C[N+]1(C)CCCC(OC(=O)C(O)(c2ccccc2)c2ccccc2)C1 (stereo unspecified) | 2.14% (inactive) | –
C1CCN2C[C@@H]3C[C@@H](CN4CCCC[C@@H]34)[C@H]2C1 | – | inactive
CN1CC(=O)NC1=N | -20.6% (inactive) | –
CCCCCOC(=O)Nc1nc(=O)n([C@@H]2O[C@H](C)[C@@H](O)[C@H]2O)cc1F | – | inactive

SMILES | max response | outcome
CC1(C)S[C@@H]2[C@H](NC(=O)C(C(=O)O)c3ccccc3)C(=O)N2[C@H]1C(=O)O (stereo partly specified) | -9.98% (inactive) | –
OCCN1C[C@H](O)[C@@H](O)[C@H](O)[C@H]1CO | 0.57% (inactive) | –
CC(=O)N[C@H]1[C@H]([C@H](O)[C@H](O)CO)OC(C(=O)O)=C[C@@H]1N=C(N)N | -5.6% (inactive) | –
CCN[C@H]1CN(CCCOC)S(=O)(=O)c2sc(S(N)(=O)=O)cc21 | 2.64% (inactive) | –
CN[C@@H]1[C@@H](O)[C@@H](O[C@@H]2[C@H](O)[C@H](O[C@H]3OC(CN)=CC[C@H]3N)[C@@H](N)C[C@H]2N)OCC1(C)O (stereo partly specified) | 2.42% (inactive) | –
NC(=O)NC1NC(=O)NC1=O (stereo unspecified) | – | inactive
C/C(=C(\CCO)SS/C(CCO)=C(\C)N(C=O)Cc1cnc(C)nc1N)N(C=O)Cc1cnc(C)nc1N | – | inactive
O=c1[nH]c(=O)n([C@H]2C[C@H](O)[C@@H](CO)O2)cc1I | – | inactive
C[C@]1(Cn2ccnn2)[C@H](C(=O)O)N2C(=O)C[C@H]2S1(=O)=O | -1.81% (inactive) | –
CN1C(=O)CC(c2ccccc2)C1=O (stereo unspecified) | 1.89% (inactive) | –
CC1(c2ccccc2)OC(C(=O)O)=CC1=O (stereo unspecified) | -0.824% (inactive) | –
CCC(C)(CN(C)C)OC(=O)c1ccccc1 (stereo unspecified) | -17.5% (inactive) | –
CC(=O)N1C[C@H](O)C[C@H]1C(=O)O | – | inactive
CCOc1ccccc1O[C@H](c1ccccc1)[C@H]1CNCCO1 | – | inactive
CC1(C)[C@@H](OC(=O)CCC(=O)O)CC[C@]2(C)[C@H]3C(=O)C=C4[C@@H]5C[C@@](C)(C(=O)O)CC[C@]5(C)CC[C@@]4(C)[C@]3(C)CC[C@@H]12 | -5.85% (inactive) | –
CC1(C)S[C@@H]2[C@H](N=CN3CCCCCC3)C(=O)N2[C@H]1C(=O)O | -6.32% (inactive) | –
CO[C@@]1(NC(=O)C(C(=O)O)c2ccc(O)cc2)C(=O)N2C(C(=O)O)=C(CSc3nnnn3C)CO[C@@H]21 (stereo partly specified) | -2.58% (inactive) | –
OC(CCN1CCCC1)(c1ccccc1)C1CCCCC1 (stereo unspecified) | -24% (inactive) | –
C=CCN1C[C@H](C(=O)N(CCCN(C)C)C(=O)NCC)C[C@@H]2c3cccc4[nH]cc(c34)C[C@H]21 | – | inactive

Each molecule was assayed on HEK293 in the same assay as above. Details: Five cell lines viability, CellTiter-Glo ATP luminescence, 48-72 h; stronger effect = lower value.
Outline: as §1

SMILES | outcome | max response
CC(C)NC[C@@H](O)COc1ccc(CC(N)=O)cc1 | inactive | –
C/C=C1\[C@H]2C=C(C)C[C@]1(N)c1ccc(=O)[nH]c1C2 | inactive | –
C=CCOc1ccccc1OCC(O)CNC(C)C (stereo unspecified) | – | 3.92% (inactive)
CCCNC(C)C(=O)Nc1c(C)csc1C(=O)OC (stereo unspecified) | – | -4.55% (inactive)
O=C(O)[C@@H]1[C@H]2C[C@H]3c4[nH]c5ccccc5c4CCN3C[C@@H]2CC[C@@H]1O | – | -7.97% (inactive)
CN[C@@H]1[C@H](O)[C@H](NC)[C@H]2O[C@@]3(O)C(=O)C[C@@H](C)O[C@H]3O[C@@H]2[C@H]1O | – | 1.03% (inactive)
Cc1ccc2c(c1)c1c3n2CCNC3CCC1 (stereo unspecified) | – | -1.48% (inactive)
CC(=O)N[C@@H](CC(C)C)C(=O)O | – | -5.66% (inactive)
NC(=O)N[C@@H](CCC(=O)O)C(=O)O | – | -4.43% (inactive)
CC(=O)OCC(=O)[C@@]1(O)CC[C@H]2[C@@H]3CCC4=CC(=O)C=C[C@]4(C)[C@@]3(F)[C@@H](O)C[C@@]21C | inactive | –
O=C(O)C(S)C(S)C(=O)O (stereo unspecified) | – | -7.93% (inactive)
NS(=O)(=O)c1cc(C2(O)NC(=O)c3ccccc32)ccc1Cl (stereo unspecified) | – | -4.45% (inactive)
CCOC(=O)OC(C)OC(=O)[C@@H]1N2C(=O)[C@@H](NC(=O)[C@H](N)c3ccccc3)[C@H]2SC1(C)C (stereo partly specified) | – | -9.36% (inactive)
CC[C@H](C)[C@H](N)C(=O)O | – | -2.12% (inactive)
COc1ccccc1OCC(O)CO (stereo unspecified) | – | -2.29% (inactive)
C[N+]1(C)CCCC(OC(=O)C(O)(c2ccccc2)c2ccccc2)C1 (stereo unspecified) | – | -3.74% (inactive)
C1CCN2C[C@@H]3C[C@@H](CN4CCCC[C@@H]34)[C@H]2C1 | – | -9.35% (inactive)
CN1CC(=O)NC1=N | inactive | –
CCCCCOC(=O)Nc1nc(=O)n([C@@H]2O[C@H](C)[C@@H](O)[C@H]2O)cc1F | inactive | –

SMILES | outcome | max response
CC1(C)S[C@@H]2[C@H](NC(=O)C(C(=O)O)c3ccccc3)C(=O)N2[C@H]1C(=O)O (stereo partly specified) | inactive | –
OCCN1C[C@H](O)[C@@H](O)[C@H](O)[C@H]1CO | inactive | –
CC(=O)N[C@H]1[C@H]([C@H](O)[C@H](O)CO)OC(C(=O)O)=C[C@@H]1N=C(N)N | – | 1.78% (inactive)
CCN[C@H]1CN(CCCOC)S(=O)(=O)c2sc(S(N)(=O)=O)cc21 | – | -2.35% (inactive)
CN[C@@H]1[C@@H](O)[C@@H](O[C@@H]2[C@H](O)[C@H](O[C@H]3OC(CN)=CC[C@H]3N)[C@@H](N)C[C@H]2N)OCC1(C)O (stereo partly specified) | – | 4.89% (inactive)
NC(=O)NC1NC(=O)NC1=O (stereo unspecified) | – | -3.84% (inactive)
C/C(=C(\CCO)SS/C(CCO)=C(\C)N(C=O)Cc1cnc(C)nc1N)N(C=O)Cc1cnc(C)nc1N | – | -0.967% (inactive)
O=c1[nH]c(=O)n([C@H]2C[C@H](O)[C@@H](CO)O2)cc1I | – | -0.666% (inactive)
C[C@]1(Cn2ccnn2)[C@H](C(=O)O)N2C(=O)C[C@H]2S1(=O)=O | inactive | –
CN1C(=O)CC(c2ccccc2)C1=O (stereo unspecified) | – | -5.41% (inactive)
CC1(c2ccccc2)OC(C(=O)O)=CC1=O (stereo unspecified) | – | 1.9% (inactive)
CCC(C)(CN(C)C)OC(=O)c1ccccc1 (stereo unspecified) | inactive | –
CC(=O)N1C[C@H](O)C[C@H]1C(=O)O | – | 1.84% (inactive)
CCOc1ccccc1O[C@H](c1ccccc1)[C@H]1CNCCO1 | – | 2.57% (inactive)
CC1(C)[C@@H](OC(=O)CCC(=O)O)CC[C@]2(C)[C@H]3C(=O)C=C4[C@@H]5C[C@@](C)(C(=O)O)CC[C@]5(C)CC[C@@]4(C)[C@]3(C)CC[C@@H]12 | – | -0.807% (inactive)
CC1(C)S[C@@H]2[C@H](N=CN3CCCCCC3)C(=O)N2[C@H]1C(=O)O | – | -2.19% (inactive)
CO[C@@]1(NC(=O)C(C(=O)O)c2ccc(O)cc2)C(=O)N2C(C(=O)O)=C(CSc3nnnn3C)CO[C@@H]21 (stereo partly specified) | – | 1.05% (inactive)
OC(CCN1CCCC1)(c1ccccc1)C1CCCCC1 (stereo unspecified) | – | -13.4% (inactive)
C=CCN1C[C@H](C(=O)N(CCCN(C)C)C(=O)NCC)C[C@@H]2c3cccc4[nH]cc(c34)C[C@H]21 | – | 1.65% (inactive)
